ADAM17 inh – ADAM17 inhibitors, primary screen, biochemical, QFRET. recombinant ADAM17, EDANS/DABCYL FRET peptide cleavage. AID 720648, 2013. hit rate 0.83% among 370,000. Disintegrin and metalloproteinase domain-containing protein 17 (Homo sapiens), P78536. inhibition, % at 6.95 µM;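 active = inhibition above the mean of compounds lying between control limits plus 3 SD, set per campaign, cut at about 8.5% in these data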
ADAM10 inh – human ADAM10 inhibitors, primary screen, biochemical, QFRET, HTS | Disintegrin and metalloproteinase domain-containing protein 10 (Homo sapiens), O14672 | recombinant ADAM10, EDANS/DABCYL FRET peptide cleavage, 3 h | inhibition, % at 7 µM | hit rate 0.62% among 370,000 | AID 720582, 2013;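 active = inhibition above a per-campaign cutoff equal to the mean of compounds falling between control-based bounds plus 3 SD, cut at about 20% in these data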
Target sequence (O14672 214-748 limits assumed): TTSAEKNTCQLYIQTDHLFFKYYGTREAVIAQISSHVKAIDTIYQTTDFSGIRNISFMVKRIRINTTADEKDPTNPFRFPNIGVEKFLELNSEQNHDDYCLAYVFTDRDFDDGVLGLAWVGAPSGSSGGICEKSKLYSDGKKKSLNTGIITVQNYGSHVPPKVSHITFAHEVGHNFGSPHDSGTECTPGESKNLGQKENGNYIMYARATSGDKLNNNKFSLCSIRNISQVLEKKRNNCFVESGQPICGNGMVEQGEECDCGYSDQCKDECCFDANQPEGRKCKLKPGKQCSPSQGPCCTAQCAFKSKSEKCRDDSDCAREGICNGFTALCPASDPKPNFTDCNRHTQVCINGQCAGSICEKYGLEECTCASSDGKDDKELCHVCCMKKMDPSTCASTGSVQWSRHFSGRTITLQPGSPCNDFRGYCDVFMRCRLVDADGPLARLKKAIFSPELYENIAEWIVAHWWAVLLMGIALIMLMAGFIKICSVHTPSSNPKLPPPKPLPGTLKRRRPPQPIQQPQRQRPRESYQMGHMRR
PLCb3 inh – human PLC-beta3 inhibitors, primary screen, biochemical, fluorescence. 1-phosphatidylinositol 4,5-bisphosphate phosphodiesterase beta-3 (Homo sapiens), Q01970. Purified PLC-beta3, fluorogenic substrate. inhibition, % at 12.2 µM. hit rate 0.18% among 370,000. AID 720704, 2013; in the data active = inhibition above about 11%
proKLK7 act – proKLK7 zymogen activators, primary screen, biochemical, fluorescence intensity. Kallikrein-7 (Homo sapiens), P49862. purified proKLK7, EDANS-DABCYL substrate fluorescence; 100% is mature enzyme control, 0% vehicle. activation, % at 7 µM. hit rate 0.9% among 370,000;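 active = activation above the mean of all tested compounds plus 3 SD, computed per campaign excluding outliers beyond control limits, cut at about 13% in these data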
PLCg1 inh – PLC-gamma1 enzyme inhibitors, primary screen, biochemical, fluorescence, purified enzyme; hit rate 0.84% among 370,000; inhibition, % at 12.2 µM; fluorogenic substrate; in the data active = inhibition above about 9.5%
ADAM10 ctr – ADAM10 inhibitors, counter-screen for ADAM17 exosite inhibitor project, biochemical, FRET, human ADAM10. shares compounds with ADAM17 inh. recombinant ADAM10, EDANS/DABCYL FRET peptide cleavage, 3 h. inhibition, % at 6.95 µM. hit rate 47% among 2,900. AID 743256, 2014;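 active = mean inhibition over the triplicate runs exceeds the activity threshold set in the earlier primary screen, cut at about 20% in these data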
ADAM17 confirm – ADAM17 inhibitors, hit retest, confirmation, biochemical, QFRET peptide cleavage. shares compounds with ADAM17 inh. recombinant ADAM17, EDANS/DABCYL QFRET peptide cleavage. inhibition, % at 6.95 µM. hit rate 65% among 2,900;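 active = mean inhibition across replicates above the hit cutoff set in the primary screen, cut at about 8.5% in these data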
Each line names hits and unclear results; the compound was inactive in the other large screens (follow-up assays come after a bar, where shown). In the library only some 2.9% were active in any assay of this set; here they are far more common.

COc1ccccc1OCC(=O)NC1CCCCCC1	none
O=C(CCc1c[nH]c2ccccc12)OCC(=O)c1ccccc1	none
COc1ccc(Cn2nnnc2CN(Cc2cc3cc(C)ccc3[nH]c2=O)C2CCCC2)cc1	none
COc1ccc(C(C)(O)c2nc(-c3ccc4ccccc4c3)cs2)cc1 (stereo not drawn)	ADAM17 inh 8.8 | ADAM10 ctr inactive | ADAM17 confirm inactive
COc1cc(/C=C/C(=O)Nc2ccc3[nH]c(=O)[nH]c3c2)cc(OC)c1OC	none
O=C(c1ccc(C(F)(F)F)cc1)N1CCC(=O)N(C(COCc2ccc(C(F)(F)F)cc2)Cc2ccccc2)CC1 (stereo not drawn)	ADAM17 inh 8.9 | ADAM10 ctr 38.5 | ADAM17 confirm 17.1
COc1ccccc1CN(C(=O)c1cnccn1)C(C(=O)NC1CCCCC1)c1cc(OC)c(OC)c(OC)c1 (stereo not drawn)	none
CCN(C(=O)c1ccc(C(C)(C)C)cc1)c1nnc(Cn2nnc3ccccc32)s1	ADAM17 inh 9.3 | ADAM10 ctr inactive | ADAM17 confirm 9.5
COc1ccc(-c2ccc(C#N)c(SCC(=O)NCc3ccco3)n2)cc1OC	none
O=C(COC(=O)c1ccc(O)cc1O)Nc1cc(-c2ccccc2)nn1-c1ccccc1	ADAM17 inh 8.8 | ADAM10 ctr 24 | ADAM17 confirm 16
CCOC(=O)[C@H]1[C@H]2COc3ccc(Br)cc3[C@@H]2N2C(=O)c3ccc(C)cc3NC(=O)[C@@]12C	none
O=C(COc1cccc2ccccc12)Nc1cc(Cl)ccc1C(=O)O	ADAM17 inh 13 | ADAM10 ctr inactive | ADAM17 confirm inactive
CCC(CC)C(=O)Nc1cccc(C(=O)Nc2ccc(S(=O)(=O)Nc3ccc(C)cc3)cc2)c1	ADAM17 inh 8.8 | ADAM10 ctr 22 | ADAM17 confirm 17
CC(=O)Nc1ccc(C2=NN(CC#N)C(=O)SC2)cc1	none
Cc1cc(-c2ccccc2)n(-c2cc(N/N=C/c3ccccc3O)ncn2)n1	ADAM17 inh 8.7 | ADAM10 ctr inactive | ADAM17 confirm inactive
C[C@H]1[C@H](NC(=O)c2ccc(Cl)c(C(F)(F)F)c2)CC[C@@]23CCCN2C(=O)CCC[C@@H]13	none (no result: proKLK7 act)
CCOC(=O)Nc1ccc2c(c1)N(C(=O)CCN(CC)CC)c1ccccc1S2=O (stereo not drawn)	none
COc1cc(/C=N/NC(=O)c2cc(-c3ccccc3OC(C)C)nc3ccccc23)ccc1O	ADAM17 inh 11 | ADAM10 ctr inactive | ADAM17 confirm 15
O=C(Nc1cccc(S(=O)(=O)Nc2ccccc2Cl)c1)c1ccc(N2CCCC2)c([N+](=O)[O-])c1	ADAM17 inh 11 | ADAM10 ctr 41 | ADAM17 confirm 24
CCOC(=O)c1c(C)[nH]c(C)c1C(=O)COC(=O)/C=C/c1ccc(OC(F)F)cc1	ADAM17 inh 9.3 | ADAM10 ctr 21.1 | ADAM17 confirm 10.3
O=C(c1ccccc1)c1ccc(OCC(O)CNCc2ccc(F)cc2)cc1 (stereo not drawn)	ADAM17 inh 10.0 | ADAM10 ctr inactive | ADAM17 confirm inactive
CN1C[C@@H]2C(c3ccccc3)C3(c4ccc(C#N)cc4)CC2(C3)[C@H]1c1ccccc1 (stereo partly drawn)	none
Cc1c(C(C)(C)O)[nH]c2ccc(C(F)(F)F)cc12	none
Cc1ccc(N2C(=O)CS(=O)(=O)CC2=O)cc1	none
COCCCNC(=O)Cn1nc(-c2ccccc2OC)ccc1=O	ADAM17 inh 10 | ADAM10 ctr inactive | ADAM17 confirm inactive
CCO[C@@H]1OC(C(=O)N2CCN(Cc3ccccc3)CC2)=C[C@H](c2ccc(Br)cc2)[C@H]1CCCO	ADAM17 inh 10.2 | ADAM10 ctr inactive | ADAM17 confirm inactive
COc1ccc(NC(=O)c2cc3sccc3n2Cc2ccc(F)cc2)cc1OC	ADAM17 inh 9.8 | ADAM10 ctr inactive | ADAM17 confirm inactive
COC(=O)CN=C1OC(=O)N2C(=O)C3=C4[C@@H](C[C@H]5C(=O)N(c6ccccc6)C(=O)[C@H]5[C@H]4[C@@]12Cc1ccccc1)[C@H]1C(=O)N(c2ccccc2)C(=O)[C@H]1[C@H]3C	ADAM17 inh 9.8 | ADAM10 ctr inactive | ADAM17 confirm inactive
Nc1nc2c(ncn2[C@@H]2O[C@H](C(=O)N[C@H](Cc3ccccc3)C(=O)NC3CCCCC3)[C@@H](O)[C@H]2O)c(=O)[nH]1	none
O=S(=O)(c1ccc(F)cc1)N(CCO)CC(O)Cn1c2ccccc2c2ccccc21 (stereo not drawn)	ADAM17 inh 9.0 | ADAM10 ctr inactive | ADAM17 confirm inactive
CCC(C)c1ccccc1NC(=O)COC(=O)c1ccc2[nH]c3c(c2c1)CCCC3 (stereo not drawn)	ADAM17 inh 10.5 | ADAM10 ctr inactive | ADAM17 confirm inactive
CCCCC(CC)C(=O)Oc1ccc(O)c(C(C)(C)C)c1 (stereo not drawn)	ADAM17 inh 12 | ADAM10 ctr inactive | ADAM17 confirm inactive
O=[N+]([O-])c1cc(Cl)c(O)c2ncccc12	ADAM17 inh 10 | ADAM10 ctr inactive | ADAM17 confirm 11
Cc1ccc(NC(=O)c2ccccc2OCC(=O)Nc2ccccc2F)cc1S(=O)(=O)N(C)C	ADAM17 inh 11 | ADAM10 ctr 42 | ADAM17 confirm 25
CCCn1c(SC(C)C(=O)NC2CCCC(C)C2C)n[nH]c1=O (stereo not drawn)	none
CCCCn1c(N)c(N(C)C(=O)c2ccc(-n3cccn3)cc2)c(=O)[nH]c1=O	none
COc1ccc([N+](=O)[O-])cc1NC(=O)CSCc1ccccc1C	none
CCO[C@H]1OC(C(=O)Nc2ccccc2)=C[C@@H](c2csc3ccccc23)[C@@H]1CCCO	ADAM17 inh 10 | ADAM10 ctr inactive | ADAM17 confirm 12
C[C@@H]1ON(C)[C@H]2C[C@H]3c4[nH]c5c(-c6cccc(Cl)c6)cccc5c4CCN3C(=O)[C@@H]12	none
CC(CCc1ccccc1)NC(=O)COC(=O)c1cc(NS(=O)(=O)c2ccc(Cl)c([N+](=O)[O-])c2)ccc1O (stereo not drawn)	ADAM17 inh 8.7 | ADAM10 ctr 31 | ADAM17 confirm 19
Cc1ccc2cc3cc(C(=O)NCCCN4CCCC4)oc3nc2c1	none
COc1ccc(S(=O)(=O)N2CCCOC2CNC(=O)C(=O)NCCO)cc1 (stereo not drawn)	ADAM17 inh 10.0 | ADAM10 ctr inactive | ADAM17 confirm 9.4
O=C(/C=C/c1ccccc1O)c1ccc(Cl)cc1	ADAM17 inh 10.0 | ADAM10 ctr inactive | ADAM17 confirm 9.4
